Fluorescein autfl – fluorescein region autofluorescence | Compound autofluorescence, 480/540 nm, fluorescein-equivalent; stronger effect = higher value | max fluorescein-equivalent concentration, M | 59,000 compounds, 0.91% hits; in the data active = max fluorescein-equivalent concentration above about 10 nM; inconclusive = between about 1.1 nM and that limit
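Compounds were pin-transferred into 100 mM Tris buffer, pH 8.0, and incubated 15 min at room temperature. Fluorescence was read at 480 nm excitation/540 nm emission. Signals were normalized to an on-plate six-point fluorescein standard curve as dye-equivalent concentration.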
A647 fluor – compound fluoresces in the A647 spectral region; Compound fluorescence, A647 channel (570/671 nm), Tris buffer; max dye-equivalent concentration, M; 59,000 tested, under 10 active; AID 592;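 note: values scaled relative to a standard on each plate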
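Fluorescence read (570 nm ex, 671 nm em) after 15 min RT incubation of compounds in 100 mM Tris buffer, pH 8.0; values expressed as dye-equivalent concentration against a six-point A647 standard series on each plate.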
Resorufin autofl – compound fluoresces in the resorufin spectral region. Compound fluorescence, resorufin region 547/598 nm, buffer; stronger effect = higher value. max dye-equivalent concentration, M. 59,000 compounds, 0.04% hits. AID 588
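Tris 100 mM pH 8.0; compound added, 15 min RT; CCD imager read, ex 547 nm/em 598 nm; signal normalized to resorufin standard curve (six concentrations per plate) as dye-equivalent concentration.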
Rhodamine fluor – compound autofluorescence in rhodamine spectral region. Rhodamine-region fluorescence, 547/598 nm, Tris buffer; stronger effect = higher value. max dye-equivalent concentration, M. 59,000 compounds, 0.05% hits. AID 594; in the data active = max dye-equivalent concentration above about 11 nM; inconclusive = between about 1.1 nM and that limit
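Intrinsic compound fluorescence, ex 547 / em 598 nm, CCD imager. Tris 100 mM pH 8.0; 15 min RT. Output = rhodamine dye-equivalent concentration at each compound concentration.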
A488 fluor – compound fluoresces in the A488 spectral region; AID 591; max dye equivalency, M; compound autofluorescence, A488 spectral region, dye equivalency; Compound Type: qHTS ECL - MLSMR; 59,000 compounds, 0.1% hits
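Readout is A488 dye-equivalent concentration, calibrated by a per-plate six-point Alexa 488 series. Compounds in 100 mM Tris buffer pH 8.0 were incubated 15 min at room temperature. Plates were imaged using 480 nm excitation/540 nm emission filters.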
TexasRed autofl – compound fluoresces in the Texas Red spectral region; AID 587; max dye-equivalent concentration, M; Compound fluorescence, Texas Red channel, 547/618 nm; stronger effect = higher value; 59,000 compounds, 0.06% hits; in the data active = max dye-equivalent concentration above about 10 nM; inconclusive = between about 1.1 nM and that limit
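Compound fluorescence was read after 15 min at room temperature in 100 mM Tris, pH 8.0, using 547 nm excitation and 618 nm emission across a concentration series. It was expressed as Texas Red dye-equivalent concentration from an on-plate standard curve.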
The depositor's hits bear a star; i = inactive; ? = inconclusive; ! = repeats disagree. In the library only some 0.9% were active in any assay of this set; here they are far more common. Unless noted, the rule behind the calls is not given here.

SMILES	Fluorescein autfl	A647 fluor	Resorufin autofl	Rhodamine fluor	A488 fluor	TexasRed autofl
COc1ccccc1C(=O)Nc1ccccn1	?	3.7e-08	i	i	i	?
COc1ccccc1/C=c1\sc2nc(-c3ccco3)nn2c1=O	i	6.3e-09	i	i	i	i
O=C(O)c1ccccc1C(=O)Nc1cc2c(cc1Br)-c1ccccc1C2=O	?	5.7e-08	i	i	i	i
CN(C)c1ncc2nc(-c3cccs3)c(=O)n(C3CC3)c2n1	1.5e-08M*	1.4e-08	i	i	i	i
O=C1C2CC=C(Cl)CC2C(=O)N1CNc1ccccn1 (stereo unspecified)	i	3.8e-09	i	i	i	i
Cc1ccc(-c2cc(-c3nnc(SCC(=O)N(C)CCC#N)n3N)c3ccccc3n2)cc1	1.1e-08M*	1.1e-09	i	i	i	i
Cn1cnnc1Sc1nc2ccccc2nc1NS(=O)(=O)c1ccccc1	?	7e-09	i	i	i	i
CC1(C)S[C@@H]2[C@H](NC(=O)COc3ccccc3)C(=O)N2[C@H]1C(=O)O (tested in a mixture with another compound)	1.9e-08M*	2.9e-08	i	i	i	i
C[C@@H](Cc1ccccc1)Nc1ncnc2c1ncn2[C@@H]1O[C@@H](CO)[C@H](O)[C@@H]1O	?	4.7e-08	i	i	i	i
O=C(O)c1cccc(CN2CCCCC2)c1	i	1e-09	i	i	i	i
CN1CC=C2C(C#N)=C(N)C(C#N)(C#N)C(Cc3ccccc3)C2C1 (stereo unspecified)	3.7e-08M*	2e-09	i	i	?	?
S[C@@H]1CCCN(Cc2ccccc2)C1	i	1e-09	i	i	i	i
CC1(C)Cc2c(C#N)c(N)sc(=S)c2CS1	1.1e-08M*	1e-09	i	i	i	i
CCOC(=O)c1cnn2c(C(F)(F)F)cc(-c3ccco3)nc12	i	1e-09	i	i	i	i
Cc1ccccc1/C=C\C1=NCCN1	?	4.8e-08	i	i	i	i
COc1cc(C(=O)O[C@@H]2CC(C)=CC[C@@]3(C)CC[C@](O)(C(C)C)[C@H]23)ccc1O	i	1e-09	i	i	i	i
Cc1nc(NCc2ccco2)c2c3c(sc2n1)CCC3	i	1.4e-08	i	i	i	i
CCCCNC(=O)c1cc2c(=O)n3cccc(C)c3nc2n(Cc2ccncc2)c1=N	1.6e-08M*	3.2e-09	i	i	i	?
CCOc1ccc(/C=c2\sc3nc(-c4ccco4)nn3c2=O)cc1OCC	1.2e-07M*	7.2e-09	i	i	?	i
COCCn1c(=O)c(C)nc2cnc(Nc3cccc(OC)c3)nc21	i	1e-09	i	i	i	i
COc1cccc(Nc2ncc3nc(-c4cn(C)c5ccccc45)c(=O)n(CCC#N)c3n2)c1	2.4e-08M*	2.5e-08	i	i	i	i
CCOC(=O)N1CCN(C2=Nc3cccc4cccc2c34)CC1	4.8e-08M*	1e-09	i	i	?	i
CN1C(=O)c2cccc(NCCCN3C(=O)c4ccccc4C3=O)c2C1=O	6.7e-08M*	1e-09	i	i	?	i
CCOC(=O)c1csc(NC(=O)CSc2nnnn2-c2ccc(OCC)cc2)n1	2.3e-08M*	1e-09	i	i	i	i
O=C1CCCc2c1cc(C(=O)Nc1ccc(Cl)cn1)c(=O)n2-c1ccccc1	i	9.4e-09	i	i	i	i
SMILES	Fluorescein autfl	A647 fluor	Resorufin autofl	Rhodamine fluor	A488 fluor	TexasRed autofl
O=C(O)CCCC[C@@H]1SC[C@H]2NC(=O)N[C@H]12	i	1e-09	i	i	i	i
CC1=CC(=C(C#N)c2nc3ccccc3s2)C=C(C)N1Cc1ccco1	1.9e-07M*	3.5e-08	i	i	?	i
CCNc1ncc2nc(C)c(=O)n(Cc3cccs3)c2n1	i	2.6e-08	i	i	i	i
N#CC(C(=O)NC1CC1)c1nc2ccccc2nc1N1CCCC1 (stereo unspecified)	1.8e-07M*	8.2e-09	i	i	?	?
O=C1C(Cl)=C(Sc2nnc3c4ccccc4c4ccccc4c3n2)C(=O)c2ccccc21	?	1.4e-09	i	i	i	?
O[C@@H](c1cc(C(F)(F)F)nc2c(Cl)cc(Cl)cc12)[C@@H]1CCCCN1	i	1.9e-08	i	i	i	i
COc1ccc2nc(N3CCC(C)CC3)c(C#N)cc2c1	?	1e-09	i	i	i	i
C=CCn1c(O)c(CN2CCOCC2)c(C)c(C#N)c1=O	1.3e-08M*	5.3e-09	i	i	i	?
CCOc1ccc(C2C=C(c3ccc(F)cc3)Nc3ncnn32)cc1 (stereo unspecified)	?	4.8e-09	i	i	i	?
Cn1c(=O)c(NCCO)c2c3c(cccc31)C(=O)c1ccccc1-2	2.5e-05M*	3.4e-09	5.2e-08M*	8.5e-08M*	1.3e-06M*	?
O=C(CCC1COc2ccccc2O1)Nc1cccnc1 (stereo unspecified)	1.7e-08M*	2e-08	i	i	i	i
O=c1c(-c2cccs2)nc2cnc(Nc3ccccc3)nc2n1C[C@H]1CCCO1	4.2e-08M*	3.5e-08	i	i	?	i
O=C(O)[C@H]1C[C@H](C(=O)O)N1	?	3.3e-08	i	i	i	?
O=C(O)c1c2c(c(O)c3c1CN(C1CCCCC1)CO3)OCN(C1CCCCC1)C2	?	1.3e-08	i	i	i	i
CCOC(=O)c1c(C)[nH]c(C=Nc2ccccc2)c1O	1.7e-08M*	3.6e-08	i	i	i	?
O=C(Nc1cccc(F)c1)N1CC[C@@]2(CCCN(C(=O)c3ccncc3)C2)C1	i	1.6e-08	i	i	i	i
O=[N+]([O-])c1cccc(/C=N\Nc2ccc3ccccc3n2)c1O	?	2.4e-08	i	i	i	i
CC(=O)C1(C)OC(N)=C(C#N)C(c2ccccc2)C1(C#N)C#N (stereo unspecified)	1.1e-08M*	3.2e-09	i	i	i	i
COc1ccc(C(=O)N2CCC3(CC2)CN(C(=O)Nc2cccc(C#N)c2)C3)cc1	1.1e-08M*	1e-09	i	i	i	i
